This is a sample that favours compounds with a hit; in the whole collection about 3.1% have one here.
ATG4B inh – blocks human ATG4B protease cleavage of LC3 substrate. ATG4B cleavage of LC3-PLA2, NBD-HPC fluorescence, 1 h. Q9Y4P1. 0.51% of 340,000 active. inhibition, % at 8.33 µM; in the data active = inhibition above about 40%
Target sequence (Q9Y4P1 whole entry, looked up): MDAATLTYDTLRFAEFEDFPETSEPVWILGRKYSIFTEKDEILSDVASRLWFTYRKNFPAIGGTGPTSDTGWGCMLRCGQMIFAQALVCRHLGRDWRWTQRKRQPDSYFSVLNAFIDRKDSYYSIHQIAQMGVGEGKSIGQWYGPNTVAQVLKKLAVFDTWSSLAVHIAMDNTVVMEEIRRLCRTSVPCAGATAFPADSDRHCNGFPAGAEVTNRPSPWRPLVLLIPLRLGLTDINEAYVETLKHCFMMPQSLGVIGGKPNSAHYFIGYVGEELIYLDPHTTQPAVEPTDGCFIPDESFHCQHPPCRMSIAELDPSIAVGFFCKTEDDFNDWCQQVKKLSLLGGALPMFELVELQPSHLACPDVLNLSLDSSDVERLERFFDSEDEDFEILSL
PREPL inh – inhibitors of human prolyl oligopeptidase-like enzyme PREPL. Q4J6C6. recombinant PREPL, fluorescence polarization activity-based probe. inhibition, % at 5.96 µM. 0.68% of 320,000 active; in the data active = inhibition above about 43%;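 also: 0% = enzyme with DMSO and 100% = wells lacking enzyme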
MEKK2 mut-MEK5 – signal of MEK5 binding to mutant human MEKK2 PB1 domain | AID 1530 | percent response, % at 10 µM | bead flow cytometry, Alexa488-MEK5 binding to MEKK2 mutant | 0.35% of 290,000 active; in the data active = percent response above about 24%, passing the limit was not always enough
MEKK3 PB1 HTS – MEKK3-MEK5 PB1 interaction, increase or decrease | binding response (% of control), % at 10 µM | bead-based flow cytometry, Alexa488-MEK5 binding to MEKK3; actives lie on both sides; 0 = blocked by unlabeled MEK5, 100 = vehicle | 1.4% of 290,000 active | Q99759;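 active = binding response more than 3 SD above or below the average of its plate-row segment, actives on both sides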;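 also: Alexa488 bead fluorescence after subtracting the streptavidin-only scavenger bead signal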
UBC13 inh – blocks human UBC13 polyubiquitin chain formation; TR-FRET; 0.47% of 330,000 active; inhibition, % at 20 µM; P61088; AID 485273; in the data active = inhibition above about 45%, passing the limit was not always enough
Target sequence (P61088 whole entry, looked up): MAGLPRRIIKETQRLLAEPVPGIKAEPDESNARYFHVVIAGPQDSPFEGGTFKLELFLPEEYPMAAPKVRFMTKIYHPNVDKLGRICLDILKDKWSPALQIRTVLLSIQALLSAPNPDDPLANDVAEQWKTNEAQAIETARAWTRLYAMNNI
MEKK2wt PB1 HTS – raises or lowers MEK5 binding to wildtype human MEKK2 PB1 domain; bead flow cytometry, Alexa488-MEK5 binding to MEKK2 WT; actives lie on both sides; 1.1% of 290,000 active; binding response (% of control), % at 10 µM; Q9Y2U5; in the data active = binding response below about 67% or above about 130%
MEKK2wt confirm – raises or lowers MEK5 binding to wildtype human MEKK2, retest | 2.4% of 5,900 active | binding response (% of control), % at 10 µM | bead flow cytometry, Alexa488-MEK5 binding to MEKK2 WT; actives lie on both sides | shares compounds with MEKK3 PB1 HTS; in the data active = binding response below about 16% or above about 210%; inactive = in between
MEKK2mut confirm – signal of MEK5 binding to mutant human MEKK2, retest; 2% of 5,900 active; percent response, % at 10 µM; AID 1893; shares compounds with MEKK3 PB1 HTS; bead flow cytometry, Alexa488-MEK5 binding to MEKK2 mutant; in the data active = percent response mostly above about 71%, no sharp cut-off; inactive = mostly below about 38%;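 also: higher means compound restores mutant binding toward wildtype level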
MEKK3 confirm – confirmation of inhibitors of MEK5 binding to human MEKK3; shares compounds with MEKK3 PB1 HTS; bead flow cytometry, Alexa488-MEK5 binding to MEKK3; active compounds read low; binding response (% of control), % at 10 µM; 1.8% of 5,900 active;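 active = binding response below 72% of control, or above a set upper limit, though filed actives all read lower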;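 also: 100% = DMSO only wells and 0% = binding blocked by excess unlabeled MEK5; lower values mean stronger disruption of MEK5 binding to MEKK3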
* marks the source's active call; other numbers are inactive results; · = no result given; ! = a repeat was not active; [ ] = remark or other dose.

SMILES	ATG4B inh	PREPL inh	MEKK2 mut-MEK5	MEKK3 PB1 HTS	UBC13 inh	MEKK2wt PB1 HTS	MEKK2wt confirm	MEKK2mut confirm	MEKK3 confirm
Cc1ccc(NC(=O)O/N=C/c2ccc(N(C)C)cc2)cc1	2.8	12.8	3.0	103.0	-12.0	103.0	·	·	·
CC(C)CCOC(=O)/C(=C/c1ccco1)NC(=O)/C=C/c1ccccc1	26.6	4.7	-1.0	97.0	1.0	96.0	·	·	·
Cc1noc(C)c1COC(=O)[C@@H](NC(=O)c1ccccc1)C(C)C	-1.4	15.6	-2.0	110.0	3.9	105.0	·	·	·
Cc1ccc(N2CC(C(=O)NCCc3ccc(S(N)(=O)=O)cc3)CC2=O)cc1 (stereo unspecified)	-18.0	4.7	-14.0	77.0*[inhibitor]	-4.9	86.0	105.0	2.0	103.0
CCOC(=O)C1=C(COC(=O)C(CC)c2ccccc2)NC(=O)NC1C (stereo unspecified)	-63.2	10.5	·	·	4.3	·	·	·	·
CCOC(=O)C1CCN(CC(O)COc2ccc(C(C)(C)CC)cc2)CC1 (stereo unspecified)	1.5	-6.1	-21.0	2.0*[inhibitor]	17.9	0.0*[inhibitor]	124.0	13.0	110.0
N#Cc1c(Nc2ccc(F)cc2)sc(C(=O)c2ccccc2)c1N	-14.6	4.9	-2.0	99.0	-2.4	96.0	·	·	·
Cc1ccc(NC(=O)c2ccco2)c(NC(=O)c2ccc(Cl)cc2)c1	3.1	-11.9	0.0	100.0	2.0	97.0	·	·	·
CC1Cc2ccccc2N1C(=O)C1CC(=O)N(c2ccccc2)C1 (stereo unspecified)	-6.8	8.6	1.0	98.0	1.5	93.0	·	·	·
CCN(C(=O)c1cn(C)c(=O)c2cc(OC)c(OC)cc12)c1cc(C)ccc1C	-11.6	-2.6	-9.0	1.0*[inhibitor]	-8.3	-2.0*[inhibitor]	98.0	-5.0	102.0
Cc1nc(NC(=O)c2ccccc2)sc1-c1csc(NCCc2ccccc2)n1	27.7	30.0	-14.0	49.0*[inhibitor]	3.1	69.0	121.0	13.0	108.0
COc1cc(/C=C/c2noc(-c3ccccc3O)n2)ccc1OC(C)=O	-2.3	-2.4	26.0	129.0*	2.2	115.0	98.0	-9.0	96.0
Cn1c(=O)n(CCc2ccccc2)c(=O)c2c1ncn2Cc1ccccc1	-1.8	0.0	6.0	110.0	30.3	109.0	·	·	·
CCCC(=O)NNc1c2ccccc2nc2ccccc12	-8.2	2.3	23.0	99.0	-15.6	116.0	·	·	·
C=CCNC(=O)/C=C/c1c(F)cccc1Cl	7.4	16.3	1.0	184.0*	-11.7	109.0	100.0	-1.0	105.0
Cc1cccc(C)c1NC(=O)Cn1nnc(-c2ccc(CN3CCC(C)CC3)cc2)n1	0.7	1.1	6.0	144.0*	5.6	137.0	99.0	4.0	98.0
Cc1ccc(C(=O)Nc2cccc(C(F)(F)F)c2)cc1NC(=O)c1c[nH]c2cc(C(F)(F)F)ccc2c1=O	1.0	12.2	·	·	-25.0	·	·	·	·
Cc1ccc(S(=O)(=O)N2C=CC(C(F)(F)F)=NCC2)cc1	-3.9	0.1	-21.0	1.0*[inhibitor]	-8.4	1.0*[inhibitor]	97.0	-6.0	97.0
O=C1C2CCCN2C(=O)N1CCCN1CCN(c2cccc(Br)c2)CC1 (stereo unspecified)	7.3	14.5	2.0	103.0	-5.7	106.0	·	·	·
Cc1cccnc1NC(=O)C(C)N1C(=O)c2ccccc2C1=O (stereo unspecified)	6.4	-0.3	24.0	131.0*	1.9	119.0	99.0	1.0	100.0
CCC1=NN2C(=N)/C(=C\c3cccn3-c3ccc(Cl)cc3)C(=O)N=C2S1	12.1	4.5	4.0	102.0	-11.1	103.0	·	·	·
CC(C)=CCc1c(O)cc(O)c2c(=O)c3c(CC=C(C)C)c(O)ccc3oc12	6.4	2.1	8.0	104.0	-21.0	137.0*	107.0	3.0	98.0
N#CC1(C#N)C(c2ccccc2)OC23CCCCC2C1(C#N)C(=N)O3 (stereo unspecified)	-2.5	12.5	-1.0	140.0*	-0.9	104.0	111.0	4.0	110.0
Cc1c2ccncc2cc2c1[nH]c1ccccc12	-13.4	·	·	·	·	·	·	·	·
OC(COCC1COc2ccccc2O1)CN1CCN(c2ccccn2)CC1 (stereo unspecified)	-1.3	16.5	24.0*	114.0	7.1	117.0	106.0	7.0	107.0
SMILES	ATG4B inh	PREPL inh	MEKK2 mut-MEK5	MEKK3 PB1 HTS	UBC13 inh	MEKK2wt PB1 HTS	MEKK2wt confirm	MEKK2mut confirm	MEKK3 confirm
Cc1ccc(NC(=S)NCc2ccc(Cl)cc2)c(C)c1	8.2	-2.3	-1.0	97.0	-2.8	97.0	·	·	·
Cc1cc2cc(CN(CCN3CCOCC3)C(=O)Nc3ccccc3F)c(=O)[nH]c2cc1C	0.7	23.4	10.0	107.0	2.2	110.0	·	·	·
COc1ccc(C(=O)N2CCC3(CC2)NCCc2[nH]cnc23)cc1OC	-10.8	2.0	2.0	104.0	4.8	100.0	·	·	·
O=C(CSc1nc2c(cnn2-c2cccc(Cl)c2)c(=O)[nH]1)NCCC1=CCCCC1	6.7	-1.4	·	·	-11.9	·	·	·	·
O=C(Nc1ccc(S(=O)(=O)N2CCCCC2)cc1)C1CC(=O)N(c2ccc(Cl)cc2)C1 (stereo unspecified)	-11.6	-2.1	1.0	103.0	5.3	101.0	·	·	·
COc1ccc(/C=C(/NC(=O)/C=C/c2ccccc2)C(=O)N2CCOCC2)cc1	0.0	-3.4	1.0	149.0*	-4.1	108.0	108.0	7.0	106.0
CC(C)C(OC(=O)c1nsc(Cl)c1Cl)C(=O)NC(C)(C)C (stereo unspecified)	-0.7	11.5	3.0	102.0	8.5	102.0	·	·	·
CC(=O)NCc1ccc(C(=O)CSc2nnc(C3CC3)n2C2CC2)cc1	4.9	2.8	·	·	4.9	·	·	·	·
O/N=C1\CCCc2c1nc(-c1ccccc1F)n2O	-6.5	6.0	26.0	130.0*	-1.5	113.0	120.0	7.0	105.0
COc1ccccc1C(=O)C1CCCN(C(=O)c2cccnc2SC)C1 (stereo unspecified)	-3.9	1.1	541.0*	128.0*	11.8	632.0*	100.0	-1.0	99.0
O=C1C=C(c2ccccc2C(F)(F)F)C[C@@H](c2ccc3c(c2)OCO3)C1	10.7	-1.8	·	·	-1.1	·	·	·	·
Cc1ccccc1OCC(=O)OC(C)CN1CCN(C)CC1 (stereo unspecified)	-10.9	6.6	-37.0	69.0*[inhibitor]	1.2	73.0	111.0	10.0	107.0
COc1ccc(C(=O)N2CCc3ccccc32)cc1	-16.4	-1.3	5.0	122.0*	6.2	100.0	99.0	-6.0	98.0
Cc1c(C)n(C)c2ccc(C(=O)NCCc3ccco3)cc12	-2.5	-78.6	-1.0	99.0	2.9	96.0	·	·	·
OCCN(CC(O)COc1ccccc1)CC(O)Cn1ccc2ccccc21 (stereo unspecified)	-16.3	5.2	0.0	134.0*	3.7	102.0	104.0	3.0	101.0
